{"source": "ChEMBL document CHEMBL1961873", "about": "“Compounds: GSK PKIS; Assays: Nanosyn kinase panel” (2012)", "note": "Several values for one entry are separate records, joined by “and”; a condition that tells them apart may be missing. Equal values may be shown once.", "data": [{"molecular_target": "MAP kinase-interacting serine/threonine-protein kinase 1 (Homo sapiens) (UniProt Q9BUB5)", "sequence (Q9BUB5 whole entry, looked up)": "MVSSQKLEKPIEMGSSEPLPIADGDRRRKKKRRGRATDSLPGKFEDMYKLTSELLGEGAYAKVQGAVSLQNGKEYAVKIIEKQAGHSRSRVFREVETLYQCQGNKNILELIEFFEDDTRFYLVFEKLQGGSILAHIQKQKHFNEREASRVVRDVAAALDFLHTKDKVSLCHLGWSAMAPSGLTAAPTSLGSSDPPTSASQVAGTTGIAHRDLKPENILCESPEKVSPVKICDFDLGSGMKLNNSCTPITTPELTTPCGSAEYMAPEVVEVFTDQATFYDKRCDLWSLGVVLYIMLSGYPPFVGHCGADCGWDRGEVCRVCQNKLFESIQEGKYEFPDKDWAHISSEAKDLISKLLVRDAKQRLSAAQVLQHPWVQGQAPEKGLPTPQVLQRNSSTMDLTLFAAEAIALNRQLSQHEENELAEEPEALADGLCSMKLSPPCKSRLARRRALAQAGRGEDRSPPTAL", "conditions": "at 0.1 µM", "values": [{"smiles": "Cc1c2ccc(N(C)c3ccnc(Nc4cccc(S(N)(=O)=O)c4)n3)cc2nn1C", "inhibition": "1.23%"}, {"smiles": "Cc1ccc(-c2cc3c(NC(=O)C4CC4)ncnc3o2)cc1", "inhibition": "1.56%"}, {"smiles": "CN(C)CCNC(=O)Nc1ccc(N(C)c2ccnc(Nc3ccc(CS(C)(=O)=O)cc3)n2)cc1", "inhibition": "1.51%"}, {"smiles": "CCS(=O)(=O)c1ccc(OC)c(Nc2ncc(-c3cccc(F)c3)o2)c1", "inhibition": "3.79%"}, {"smiles": "CC(C)c1ccc(-c2cc(-c3c[nH]nc3-c3ccccn3)ccn2)cc1", "inhibition": "1.48%"}, {"smiles": "c1ccc(-c2n[nH]cc2-c2ccnc(-c3ccc(OCCn4ccnc4)cc3)c2)nc1", "inhibition": "0.75%"}, {"smiles": "COc1ccc(Nc2ncc(-c3ccccc3)o2)cc1OC", "inhibition": "2.58%"}, {"smiles": "Cc1cc(O)cc(C)c1/C=C/c1cncc(C(N)=O)c1", "inhibition": "9.34%"}, {"smiles": "CC1=C(C(=O)Nc2ccc3[nH]nc(C)c3c2)C(c2ccc(C(F)(F)F)cc2)CC(=O)N1", "note": "(configuration not stated)", "inhibition": "3.53%"}, {"smiles": "NS(=O)(=O)c1cccc(N/C=C2\\C(=O)Nc3ccccc32)c1", "inhibition": "2.36%"}, {"smiles": "Fc1ccc(Nc2nccc(-c3c(-c4ccc(C(F)(F)F)cc4)nn4ncccc34)n2)cc1F", "inhibition": "2.72%"}, {"smiles": "COc1cc2c(cc1Nc1nc(Nc3cccc(F)c3C(N)=O)c3cc[nH]c3n1)N(C(=O)CN1CCN(C(C)C)CC1)CC2", "inhibition": "1.4%"}, {"smiles": "O=C(O[C@H]1CN[C@H](C#Cc2cc3ncnc(Nc4ccc5c(ccn5Cc5cc(F)ccc5F)c4)c3s2)C1)N1CCOCC1", "inhibition": "2.17%"}, {"smiles": "CCN1CCC(C(=O)Nc2n[nH]c3nnc(-c4cccc(F)c4F)cc23)CC1", "inhibition": "1.56%"}, {"smiles": "N#Cc1cccc(Nc2ncc(-c3ccccc3)o2)c1", "inhibition": "2.67%"}, {"smiles": "CS(=O)(=O)CCNCc1ccoc1-c1ccc2ncnc(Nc3ccc(OCc4ccccc4)cc3)c2c1", "inhibition": "2%"}, {"smiles": "COc1cccc(-n2ncc3c(N/N=C/c4ccc(C(=O)NCCN(C)C)cc4)ncnc32)c1", "inhibition": "39.4%"}, {"smiles": "COc1cc(N2CCN(C(C)C)CC2)ccc1Nc1nc(Nc2cccc3ncccc23)c2cc[nH]c2n1", "inhibition": "0.05%"}, {"smiles": "NS(=O)(=O)c1ccc(N/N=C2\\C(=O)Nc3ccc(C(=O)NCc4ccncc4)cc32)cc1", "inhibition": "2.18%"}, {"smiles": "CCn1c(-c2nonc2N)nc2cncc(C(=O)NCCNC)c21", "inhibition": "2.94%"}, {"smiles": "COC(=O)Nc1nc2cc(Oc3ccc(NC(=O)Nc4ccccc4)cc3)ccc2[nH]1", "inhibition": "3%"}, {"smiles": "COc1cc(Nc2ncc(-c3ccccc3)o2)cc(OC)c1", "inhibition": "3.84%"}, {"smiles": "COc1ccc(-c2nn3ncccc3c2-c2ccnc(Nc3ccc(F)c(F)c3)n2)cc1", "inhibition": "2.98%"}, {"smiles": "COc1c(C(N)=O)cc(-c2ccc(Cl)cc2)cc1-c1ccc(S(N)(=O)=O)cc1", "inhibition": "3.66%"}, {"smiles": "Nc1ncnc2occ(-c3ccc(NC(=O)Nc4cc(C(F)(F)F)ccc4F)cc3)c12", "inhibition": "6.91% and 2.48%"}, {"smiles": "CC1=C(C(=O)Nc2ccc3[nH]ncc3c2)C(c2ccc(F)cc2)N=C(c2ccc(C(F)(F)F)nc2)N1", "note": "(configuration not stated)", "inhibition": "2.55%"}, {"smiles": "CN1CCN(Cc2ccc(-c3cc4ncnc(Nc5ccc(OCc6cccc(F)c6)c(Cl)c5)c4s3)o2)CC1", "inhibition": "3.21% and 7.2%"}, {"smiles": "N#Cc1ccc2c(-c3ccnc(NC4CC4)n3)c(-c3ccc(F)cc3)nn2c1", "inhibition": "1.98%"}, {"smiles": "CNC(=O)c1ncccc1Nc1nc(Nc2cc3c(cc2OC)CCCN3C(=O)CN(C)C)nc2[nH]ccc12", "inhibition": "2.12%"}, {"smiles": "Nc1nccc(-c2c(-c3ccc(F)cc3)ncn2C2CCNCC2)n1", "inhibition": "-0.09% and 1.2%"}, {"smiles": "c1cnn2ncc(-c3ccnc(NCCCN4CCOCC4)n3)c2c1", "inhibition": "4.1%"}]}, {"molecular_target": "MAP kinase-interacting serine/threonine-protein kinase 1 (Homo sapiens) (UniProt Q9BUB5)", "conditions": "at 1 µM", "values": [{"smiles": "Cc1c2ccc(N(C)c3ccnc(Nc4cccc(S(N)(=O)=O)c4)n3)cc2nn1C", "inhibition": "4.05%"}, {"smiles": "Cc1ccc(-c2cc3c(NC(=O)C4CC4)ncnc3o2)cc1", "inhibition": "6.36%"}, {"smiles": "CN(C)CCNC(=O)Nc1ccc(N(C)c2ccnc(Nc3ccc(CS(C)(=O)=O)cc3)n2)cc1", "inhibition": "3.79%"}, {"smiles": "CCS(=O)(=O)c1ccc(OC)c(Nc2ncc(-c3cccc(F)c3)o2)c1", "inhibition": "19.5%"}, {"smiles": "CC(C)c1ccc(-c2cc(-c3c[nH]nc3-c3ccccn3)ccn2)cc1", "inhibition": "3.11%"}, {"smiles": "c1ccc(-c2n[nH]cc2-c2ccnc(-c3ccc(OCCn4ccnc4)cc3)c2)nc1", "inhibition": "5.94%"}, {"smiles": "COc1ccc(Nc2ncc(-c3ccccc3)o2)cc1OC", "inhibition": "28.8%"}, {"smiles": "Cc1cc(O)cc(C)c1/C=C/c1cncc(C(N)=O)c1", "inhibition": "44.9%"}, {"smiles": "CC1=C(C(=O)Nc2ccc3[nH]nc(C)c3c2)C(c2ccc(C(F)(F)F)cc2)CC(=O)N1", "note": "(configuration not stated)", "inhibition": "6.23%"}, {"smiles": "NS(=O)(=O)c1cccc(N/C=C2\\C(=O)Nc3ccccc32)c1", "inhibition": "4.02%"}, {"smiles": "Fc1ccc(Nc2nccc(-c3c(-c4ccc(C(F)(F)F)cc4)nn4ncccc34)n2)cc1F", "inhibition": "2.85%"}, {"smiles": "COc1cc2c(cc1Nc1nc(Nc3cccc(F)c3C(N)=O)c3cc[nH]c3n1)N(C(=O)CN1CCN(C(C)C)CC1)CC2", "inhibition": "1.42%"}, {"smiles": "O=C(O[C@H]1CN[C@H](C#Cc2cc3ncnc(Nc4ccc5c(ccn5Cc5cc(F)ccc5F)c4)c3s2)C1)N1CCOCC1", "inhibition": "5.94%"}, {"smiles": "CCN1CCC(C(=O)Nc2n[nH]c3nnc(-c4cccc(F)c4F)cc23)CC1", "inhibition": "3.13%"}, {"smiles": "N#Cc1cccc(Nc2ncc(-c3ccccc3)o2)c1", "inhibition": "10.1%"}, {"smiles": "CS(=O)(=O)CCNCc1ccoc1-c1ccc2ncnc(Nc3ccc(OCc4ccccc4)cc3)c2c1", "inhibition": "4.19%"}, {"smiles": "COc1cccc(-n2ncc3c(N/N=C/c4ccc(C(=O)NCCN(C)C)cc4)ncnc32)c1", "inhibition": "72.9%"}, {"smiles": "COc1cc(N2CCN(C(C)C)CC2)ccc1Nc1nc(Nc2cccc3ncccc23)c2cc[nH]c2n1", "inhibition": "2.31%"}, {"smiles": "NS(=O)(=O)c1ccc(N/N=C2\\C(=O)Nc3ccc(C(=O)NCc4ccncc4)cc32)cc1", "inhibition": "10.9%"}, {"smiles": "CCn1c(-c2nonc2N)nc2cncc(C(=O)NCCNC)c21", "inhibition": "6.9%"}, {"smiles": "COC(=O)Nc1nc2cc(Oc3ccc(NC(=O)Nc4ccccc4)cc3)ccc2[nH]1", "inhibition": "6.54%"}, {"smiles": "COc1cc(Nc2ncc(-c3ccccc3)o2)cc(OC)c1", "inhibition": "10.8%"}, {"smiles": "COc1ccc(-c2nn3ncccc3c2-c2ccnc(Nc3ccc(F)c(F)c3)n2)cc1", "inhibition": "6.32%"}, {"smiles": "COc1c(C(N)=O)cc(-c2ccc(Cl)cc2)cc1-c1ccc(S(N)(=O)=O)cc1", "inhibition": "11.2%"}, {"smiles": "Nc1ncnc2occ(-c3ccc(NC(=O)Nc4cc(C(F)(F)F)ccc4F)cc3)c12", "inhibition": "30% and 16.5%"}, {"smiles": "CC1=C(C(=O)Nc2ccc3[nH]ncc3c2)C(c2ccc(F)cc2)N=C(c2ccc(C(F)(F)F)nc2)N1", "note": "(configuration not stated)", "inhibition": "4.82%"}, {"smiles": "CN1CCN(Cc2ccc(-c3cc4ncnc(Nc5ccc(OCc6cccc(F)c6)c(Cl)c5)c4s3)o2)CC1", "inhibition": "18.6% and 22%"}, {"smiles": "N#Cc1ccc2c(-c3ccnc(NC4CC4)n3)c(-c3ccc(F)cc3)nn2c1", "inhibition": "0.7%"}, {"smiles": "CNC(=O)c1ncccc1Nc1nc(Nc2cc3c(cc2OC)CCCN3C(=O)CN(C)C)nc2[nH]ccc12", "inhibition": "3.28%"}, {"smiles": "Nc1nccc(-c2c(-c3ccc(F)cc3)ncn2C2CCNCC2)n1", "inhibition": "12.4% and 3.16%"}, {"smiles": "c1cnn2ncc(-c3ccnc(NCCCN4CCOCC4)n3)c2c1", "inhibition": "10.9%"}]}]}
